# uPA generation: inhibitors of cell surface uPA generation; cell surface uPA generation assay, qHTS; Potency, µM (doses to about 38.3 µM), inactives show at the highest dose activity change, negative = inhibition, hits mostly inhibitors; 330,000 compounds, 0.31% hits; AID 540303; active = well fitted inhibition curve with a large enough effect; inconclusive = small, poorly fitted or top-dose-only effect; inactive = no such curve, though single readings can be large or run the other way; tested in mouse RAW 264.7 cells; also: potency is read from the fitted curve at half-maximal effect; % is scaled to controls: 0 for no effect and ±100 for the full control effect; nearly all actives have a fitted effect of over 55% in size
# D3 antag: D3 dopamine receptor (human) antagonism; P35462; D3R cells, DiscoveRx beta-arrestin luminescence, antagonist mode; active compounds read low; max response, negative = inhibition, %; 360,000 compounds, 2.5% hits; AID 652054; in the data active = max response below about -50%; inconclusive = no clear call, values can overlap the other calls; also: % is scaled to controls: 0 for no effect and ±100 for the full control effect
# Target sequence (P35462 whole entry, looked up): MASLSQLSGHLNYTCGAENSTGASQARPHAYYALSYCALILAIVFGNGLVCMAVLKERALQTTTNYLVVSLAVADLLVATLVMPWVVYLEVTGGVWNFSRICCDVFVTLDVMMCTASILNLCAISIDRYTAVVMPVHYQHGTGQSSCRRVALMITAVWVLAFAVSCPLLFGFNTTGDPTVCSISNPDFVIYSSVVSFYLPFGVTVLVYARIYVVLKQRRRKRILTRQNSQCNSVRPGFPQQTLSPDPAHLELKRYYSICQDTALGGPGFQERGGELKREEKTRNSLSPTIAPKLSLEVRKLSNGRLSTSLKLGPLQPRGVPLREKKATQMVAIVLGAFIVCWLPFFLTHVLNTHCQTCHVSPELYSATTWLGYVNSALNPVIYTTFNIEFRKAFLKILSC
#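 Cells expressing the human receptor were seeded at 1500 cells/well, incubated overnight at 37 degrees C in 5% CO2, then exposed to library compounds with dopamine controls for 90 minutes at 37 degrees C before luminescent detection.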
# RGS4 inh: human RGS4 inhibition; Transcreener GDP fluorescence polarization, RGS4-accelerated GTP hydrolysis; P49798; AID 504845; Potency, µM (series often up to 114 µM), without a hit: at the top dose activity change, negative = inhibition, actives largely listed as inhibitors; 390,000 compounds, 0.039% hits; active = well fitted inhibition curve with a large enough effect; inconclusive = small, poorly fitted or top-dose-only effect; inactive = no such curve, though single readings can be large or run the other way; also: potency is read from the fitted curve at half-maximal effect; % is scaled to controls: 0 for no effect and ±100 for the full control effect; nearly all actives have a fitted effect of over 75% in size
# Target sequence (P49798 whole entry, looked up): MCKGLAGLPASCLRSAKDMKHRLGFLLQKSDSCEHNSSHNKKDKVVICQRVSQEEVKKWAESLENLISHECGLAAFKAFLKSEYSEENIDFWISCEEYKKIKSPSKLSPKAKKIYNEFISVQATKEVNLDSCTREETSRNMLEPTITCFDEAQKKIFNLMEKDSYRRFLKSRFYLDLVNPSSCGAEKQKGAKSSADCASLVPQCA
#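 MLSMR compounds (23 nl, pin-transferred) preincubated 10 min at room temperature with a 500nM (2x) first reagent, then RGS4 at 900nM (2x) plus Transcreener GDP mix added; fluorescence polarization (620/688 nm) read before and after 90 min at 30 °C.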
# D3 ag: D3 dopamine receptor (human) agonism; P35462; D3R DiscoveRx beta-arrestin cells, luminescence, 90 min; max activation, %; 410,000 compounds, 0.58% hits; AID 652048; in the data active = max activation above about 30%; also: 0% is about no effect
#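 Agonist-mode cell screen: cells plated at 1500/well and incubated overnight at 37 °C, then exposed to library compounds for 90 min at 37 °C. Detection reagent was added for 30–60 min at room temperature, and luminescence was read.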
# The depositor's hits bear a star; i = inactive; ? = inconclusive; / = not tested or not shown; ! = a repeat was not active; [ ] = another dose, or the depositor's remark. Shown are actives, neighbours in structure and some others; about 3.1% of the full set was active somewhere.
SMILES,uPA generation,D3 antag,RGS4 inh,D3 ag
COc1ccccc1Cn1c(CNS(=O)(=O)c2ccc(Cl)s2)nc2cccnc21,/,/,-0.5%,-4.4
Cc1ccc(S(=O)(=O)c2cn(Cc3ccccc3)c3cc(N4CCCC4)c(F)cc3c2=O)cc1,/,/,-9.1%,6.2
CC(=O)c1sc(N/N=C/c2cccc(O)c2)nc1C,?,-18.2,6.9%,-7.2
COc1ccc(NC(=O)c2cc(-c3cccnc3)nc3c(C)c(C)ccc23)c(OC)c1,/,21.8,12.1%,48.2*
Cc1ccc(NC2=C(N3CCCCC3)C(=O)c3ccccc3C2=O)cc1,-1.9%,-62.6*,-22.9%,-12.1
CN(C)CCCCOc1cccc(Br)c1,0.2%,-4.4,-10.1%,-7.1
Cc1ccc(C)c(N2CCN(C(=O)CCS(=O)(=O)c3cc(Br)cc4c3N(C(=O)C3CC3)CC4)CC2)c1,/,/,8.7%,1.3
CNc1nc2c(c(=O)n(C)c(=O)n2C)n1CC(O)COc1ccc(OC)cc1 (configuration not stated),/,/,2.1%,0.7
CCOc1ccc(CCNC(=O)c2cc(C)nc3c2c(C)nn3-c2cccc(F)c2)cc1,/,/,6.3%,63.4*
CCCN1CCC(NC(=O)CCc2nnc(-c3ccccc3)o2)CC1,-1.4%,-52.8*,-21.5%,-5.6
COc1ccc(-c2nsc(NC(=O)COc3ccc(C)c(C)c3)n2)cc1,/,/,10.8%,4.8
CC(C)CN(c1ccccc1)S(=O)(=O)c1nnc(NC(=O)c2ccco2)s1,-4.4%,-86.4*,18.9%[56.9 µM],-20.5
C[C@H](CO)N1C[C@H](C)[C@@H](CN(C)C(=O)Nc2ccc3c(c2)OCO3)Oc2c(NC(=O)Nc3ccc(C(F)(F)F)cc3)cccc2C1=O,?,93.9,0.5%,32.3*
COc1ccc(C(=O)C2CCCN(Cc3c(F)ccc(F)c3F)C2)c(OC)c1 (configuration not stated),3.9%,-21.3,8.5%,-18.5
CC1CCN(S(=O)(=O)c2ccc3c(c2)C(=NO)c2cc(S(=O)(=O)N4CCC(C)CC4)ccc2-3)CC1,-15.0%,8.4,9.8%,55.4*
C=CCNCCCCOc1ccc(OCc2ccccc2)cc1,11.2µM*,-10.3,6.2%,-5.7
Cc1cc(C)cc(CC(=O)N2CCC2(C)C(=O)NS(=O)(=O)c2ccc(C#N)cc2)c1 (configuration not stated),/,0.0,/,70.4*
O=C(Nc1ccc(N2CCOCC2)c(Cl)c1)c1ccccc1Cl,0.2%,-53.5*,6.2%,1.5
Cc1ccc2cccc(OC(=O)c3ccc4c(c3)OCCO4)c2n1,2.6%,-50.1*,10.2%,2.1
O=C(CCn1c(=O)c2cccn2c2cccnc21)NCc1ccccc1Cl,/,/,7.7%,-18.1
Cc1occc1-c1nnc(SCC(=O)Nc2nc(-c3ccccc3)cs2)o1,10.0%,13.7,-4.9%,12.3
COc1ccc(-c2nc3n(n2)C(c2cccnc2)C(C(N)=O)=C(C)N3)cc1 (configuration not stated),1.0%,-4.4,13.7%,1.6
Cc1nc(N2CCN(Cc3ccc4c(c3)OCO4)CC2)c2cc(-c3ccccc3)sc2n1,-6.1%,5.4,0.9%,-25.4
CCCCNCCOc1ccccc1-c1ccccc1,-0.5%,-98.8*,1.0%,-24.9
CC(Sc1ccc2c(c1)OCCO2)C(=O)Nc1ncc(Cl)cc1Cl (configuration not stated),-7.3%,-8.5,-21.2%,-4.0
SMILES,uPA generation,D3 antag,RGS4 inh,D3 ag
CCOc1ccc(NC(=O)c2cc3ccccc3cc2OC)cc1,-9.7%,20.2,-24.8%,4.8
C[Se]CCC(N)C(=O)O (configuration not stated),/,/,/,-10.0
COc1cc(CN2CCN(Cc3ccccc3C(F)(F)F)CC2)cc(OC)c1OC,1.6%,-20.4,4.2%,-6.0
CC(=O)SCC(=O)N=c1sc2cc(F)ccc2n1C,-3.7%,59.9,-0.6%,45.8*
Oc1ccc(C[C@H]2CNC(=S)N2CC2CCCN2C[C@H](Cc2ccc(O)cc2)N2C[C@H](Cc3ccccc3)N(CC3CCCCC3)C2=S)cc1 (some centres not stated),-21.1%,-63.8*,-22.7%,-41.1
CC(C)(C)c1nnc(N/N=C/c2ccccc2O)n(N)c1=O,-8.8%,78.4,10.7%,33.5*
N#CC(C#N)=C1C=CC=CN1/C(=C\c1ccco1)C(=O)c1ccc(Br)cc1,0.6%,-98.8*,?,-11.1
CCc1nc2c(OCC(=O)C(C)(C)C)cccn2c1N(C)C(=O)COc1ccccc1,/,0.0,/,6.2
Cc1ccc(S(=O)(=O)n2nc(OC(=O)c3c(-c4ccccc4Cl)noc3C)cc2N)cc1,-7.7%,-57.7*,-46.8%[11.4 µM],4.8
COCCNCCOc1ccccc1-c1ccccc1,-2.0%,-82.6*,26.2%,-10.3
OCCOCCN1CCN(C(c2ccccc2)c2ccc(Cl)cc2)CC1 (configuration not stated),-20.3%,-89.0*,-20.2%,-85.6
CCCCn1c(SCC(=O)Nc2ccc(OCC)cc2)nc2ccsc2c1=O,/,/,-15.9%,-6.3
COc1ccc(-c2ccc(-c3noc(-c4cc(OC)cc(OC)c4)n3)c(OC)n2)cc1,/,/,4.2%,8.2
Cc1cc(C(C)(C)C)cc(C)c1CC1=NCCN1,-27.3%,-79.3*,-16.4%[56.9 µM],0.0
C=CCn1c2ccccc2c2nnc(SCCCn3c(=O)[nH]c4ccccc43)nc21,-2.3%,79.6,-47.2%,31.6*
Cn1nccc1C(=O)NC1CCN(Cc2ccccc2)CC1,5.7%,-79.7*,15.2%,-23.2
CCc1ccc(CNC(=O)c2cccc(-n3cnc4cccnc43)c2C)cc1,/,/,13.5%,10.5
CCN(CC)CCCN(C(=O)c1ccco1)c1nc(-c2ccc(Cl)cc2)cs1,-9.1%,-50.3*,-5.8%,-17.7
CC(C)COCc1ccc(O)c2ncccc12,-7.0%,?,6.5%,-15.3
CCn1cc(C(=O)NCc2ccc(Cl)cc2)c(=O)c2cc(S(=O)(=O)N(C)C3CCCCC3)ccc21,/,/,4.2%,0.8
CC(=O)c1cccc(NC(=O)C2=CC(c3ccc4c(c3)OCO4)=NS(=O)(=O)N2C)c1,1.0%,-61.8*,8.9%,-20.5
Cc1cccc(C)c1-n1nnnc1C(c1ccnc2ccccc12)N1CCN(CC(=O)NC(C)C)CC1 (configuration not stated),/,-17.9,/,-6.4
COc1ccc(CCNC(=O)NCc2noc3ccccc23)c(OC)c1,/,/,13.9%,4.0
CCN1C(=NCCc2ccc(Br)cc2)N[C@@H](c2ccccc2)[C@H](C(=O)OC)[C@H]1C,-1.0%,-88.4*,-31.0%,-50.2
COc1ccc(S(=O)Cc2ccc(C(=O)N3CCN(c4cccc(C)c4C)CC3)o2)cc1 (configuration not stated),?,89.2,10.6%,45.0*!
SMILES,uPA generation,D3 antag,RGS4 inh,D3 ag
CC1(C)CC(NS(=O)(=O)c2ccc(F)cc2)CC(C)(C)N1,-2.5%,-57.9*,4.7%,-15.7
CC(C)NS(=O)(=O)c1ccc2nc(NC(=O)c3cncc(Br)c3)sc2c1,/,/,20.0%,6.3
CCC(C)NCCOCCOc1ccc(Cl)c2ccccc12 (configuration not stated),-2.0%,-55.6*,-14.6%,-14.1
CCc1ccc2oc(C(=O)Nc3ccccc3OC)cc(=O)c2c1,/,/,-12.6%,7.2
CC(=O)N1CCN(C(=O)c2cc3c(s2)CCCC3)CC1,3.8%,-18.9,9.5%,7.7
COc1ccc2oc(-c3ccc(C)c(NC(=O)c4ccc(N5CCCCC5)c([N+](=O)[O-])c4)c3)nc2c1,/,/,-2.2%,1.4
Cc1cc(C)cc(N(CC(=O)Nc2c(C)cc(C)cc2C)S(=O)(=O)c2c(C)nn(C)c2C)c1,/,/,-8.5%,77.6*
O=C(c1ccccc1)N1CCN(C(=O)N2CCOCC2)CC1,3.8%,14.8,-2.9%,0.1
CCOc1ccc(C(=O)Nc2ccc3[nH]ncc3c2)cc1,5.01µM*,2.4,-18.8%,1.1
